Experimental data from PubChem BioAssay (Tox21).
Inconclusive results are not listed. Where a call stands in place of a potency, no number is given. Values without a mark were called inactive. The source made the active and inactive calls. Calls come from the whole dose curve; as a rule, active = well fitted activation curve with a large enough effect in the repeat runs; inconclusive = weak or mixed curves; inactive = flat fitted curve, though single readings scatter.

assay: A CellTox Green Cytotoxicity Assay to monitor cytotoxicity in HepG2 cells - 16 hour (AID 1224876); conditions: CellTox Green fluorescence; series mostly up to 76.8 µM; cytotoxicity increase: at the top concentration; note: nearly all actives have a fitted effect of over 45% in size
Text: National Center for Advancing Translational Sciences [NCATS]
NIH Chemical Genomics Center [NCGC]
U.S. Environmental Protection Agency [EPA]
National Institutes of Environmental Health Sciences [NIEHS]
National Toxicology Program [NTP]
Cell-based models are critical for drug discovery. Determining the natural cytotoxic effects resulting from test compounds is an essential research activity. A CellTox Green Cytotoxicity Assay to monitor cytotoxicity in real time of continues cell culture during 40 hours of the compound treatment was used to screen Tox21 10K library compounds in HepG2 cells. CellTox Green Cytotoxicity Assay is a nonlytic, homogeneous, biofluorescent method to measure cytotoxicity in cell culture after experimental manipulation. The assay system uses a proprietary asymmetric cyanine dye that is excluded from viable cells but preferentially stains the dead cell's DNA. […] Viable cells produce no appreciable increases in fluorescence. Therefore, the fluorescence signal produced by the binding interaction with dead cell DNA is proportional to cytotoxicity.
The mixture of HepG2 cell suspension and reagents were dispensed at 600cells/6 ul/well in 1536-well tissue culture treated black solid bottom plates using a Multidrop dispenser. After the assay plates were incubated at a 37 C/5% CO2 incubator for 5 hours, 23 nL of compounds dissolved in DMSO, positive and negative controls was transferred to the assay plate by a pintool work station. The plates were incubated at 37 C for 40 hours. The fluorescence intensity were measured at 0h, 8h, 16h, 24h, 32h and 40h time points using ViewLux plate reader during compound treatment.

| Structure (SMILES) | Potency | cytotoxicity increase |
| --- | --- | --- |
| OCCCc1ccccc1 | inactive | – |
| CCCCCCCC(=O)OCC(O)CO (stereo not given) | – | -3.09% |
| COC(=O)c1ccc(C=O)cc1 | inactive | – |
| C[C@]12C=CC(=O)C=C1CC[C@@H]1[C@@H]2C(=O)C[C@@]2(C)[C@H]1CC[C@]2(O)C(=O)CO | inactive | – |
| Oc1cccc(O)c1 | inactive | – |
| NC(N)=NC(N)=NCCc1ccccc1 | inactive | – |
| CCN(CC)CCOC(=O)c1ccc(N)cc1 | inactive | – |
| CCCCNC(=O)NS(=O)(=O)c1ccc(N)cc1 | inactive | – |
| CC(C)(C)CC(C)(C)c1ccc(O)c(-n2nc3ccccc3n2)c1 | inactive | – |
| COc1ccc(C(=O)c2ccccc2)c(O)c1 | inactive | – |
| Cc1cnc(NC(=O)C2=C(O)c3ccccc3S(=O)(=O)N2C)s1 | inactive | – |
| Nc1ccc(N=Nc2ccccc2)c(N)n1 | inactive | – |
| C/C=C/c1ccc(O)c(OC)c1 | inactive | – |
| O=C1OC(c2ccc(O)cc2)(c2ccc(O)cc2)c2ccccc21 | inactive | – |
| C=C(C)C(N)=O | inactive | – |
| NC(=O)N/N=C/c1ccc([N+](=O)[O-])o1 | inactive | – |
| CN(C)Cc1cc(CN(C)C)c(O)c(CN(C)C)c1 | inactive | – |
| CC(C)=CCC/C(C)=C/CO | inactive | – |
| C#C[C@]1(O)CC[C@H]2[C@@H]3CCC4=CC(=O)CC[C@@H]4[C@H]3CC[C@@]21CC | inactive | – |
| CC(=O)OC/C=C(C)/C=C/C=C(C)/C=C/C1=C(C)CCCC1(C)C | inactive | – |

| Structure (SMILES) | Potency | cytotoxicity increase |
| --- | --- | --- |
| C1CNCCN1 | inactive | – |
| CCN1CCCC1=O | inactive | – |
| CCn1cc(C(=O)O)c(=O)c2ccc(C)nc21 | inactive | – |
| COc1cc(C=O)ccc1O | inactive | – |
| O=c1c(-c2ccc(O)cc2)coc2cc(O)cc(O)c12 | inactive | – |
| COCC(C)N (stereo not given) | inactive | – |
| Nc1cccc(N)c1 | inactive | – |
| CCCCCCCCCCCCCC(=O)OC(C)C | inactive | – |
| COc1ccccc1NC(=O)CC(C)=O | inactive | – |
| C[C@]12CC[C@@H]3c4ccc(O)cc4C[C@@H](CCCCCCCCCS(=O)CCCC(F)(F)C(F)(F)F)[C@H]3[C@@H]1CC[C@@H]2O (stereo not given in full) | inactive | – |
| CCCCOCCOCCOC(C)=O | – | 2.13% |
| CCOC(=O)C(C)(C)Oc1ccc(Cl)cc1 | inactive | – |
| COc1cc(O)c(C(=O)c2ccccc2)cc1S(=O)(=O)O | inactive | – |
| CCCCC/C(C=O)=C\c1ccccc1 | inactive | – |
| CCCCOC(=O)CCCCCCCCC(=O)OCCCC | inactive | – |
| COC(=O)C1CCC(C(=O)OC)CC1 (stereo not given) | inactive | – |
| CN/C(=C\[N+](=O)[O-])NCCSCc1ccc(CN(C)C)o1 | inactive | – |
| CCCCOCCOCCSC#N | inactive | – |
| CCCCCCCCCCCCCCCCCC(=O)OCC(O)CO (stereo not given) | inactive | – |
| NCCNc1cccc2ccccc12 | – | 0.709% [at 35.3 µM] |
